In ChEMBL document CHEMBL3988442, “University of Dundee, Small-Polar-MMV Screening Library” (2021):
Out of some 48,000 compounds screened, about 13,000 (27%) showed an effect of 50% or more. The list shows a part of the results.

system: Wolbachia pipientis; assay: Anti-Wolbachia Cell-Based Screen; format: functional; parameters: scale not given: in the data most compounds retested in dose-response had high values; details: 5 µM

| SMILES | Percent Effect [%] |
| --- | --- |
| COCCn1ccnc1CN1CCc2[nH]cnc2C1c1cnn(C)c1C (configuration not stated) | 99.98 |
| CCc1ccc(CN2C[C@@H](c3nc(C)no3)C[C@H]3OCC[C@H]32)o1.O=C(O)C(F)(F)F | 3.351 |
| CC(C)c1nn(C)c(N2CCOCC2)c1CNC(C)c1cccs1 (configuration not stated) | 1.351 |
| Cc1cc(C)c2nc(CN3CCC(C#N)CC3)cc(O)c2c1 | -6.492 |
| CN(Cc1cc(-c2ccccc2)no1)C1CCCN(c2cccnn2)C1 (configuration not stated) | -1.752 |
| O=C(NCc1ccccc1CN1CCOCC1)Nc1nncs1 | 33.23 |
| Cc1ccc(C(=O)N(C)Cc2csc(C)n2)c(=O)[nH]1 | 127.5 |
| Cc1nn(CC(C)C)c(N(C)C)c1CNCc1ccc(CO)c(F)c1 | 108.6 |
| O=C(NCCN1CCOCC1)NCc1cccnc1-n1cccn1 | -2.618 |
| CN1C(=O)COc2ccc(C(=O)Cn3cnc4ccsc4c3=O)cc21 | 115.3 |
| Cc1ccc(-c2ccc(C3CNCCO3)nc2)cc1.Cl (configuration not stated) | 114.4 |
| Cn1cc(C(=O)CC2CCCN2C(=O)c2coc3ccccc23)cn1 (configuration not stated) | 99.8 |
| Nc1nccc(-c2c[nH]nc2C2CCCCC2)n1 | -15.86 |
| CCC1CN(Cc2nnc(C(C)C)o2)CCC(=O)N1Cc1ccccc1 (configuration not stated) | -5.543 |
| COc1cccc(S(=O)(=O)NC(=O)COc2c(C)cccc2C)c1 | -5.351 |
| CC(C)c1nccn1C1CCCN(C(=O)c2cc(C(N)=O)cs2)C1 (configuration not stated) | 117.7 |
| O=C(CC1CCCO1)NCc1ccc(Br)cc1F (configuration not stated) | 3.91 |
| COCCOc1ncccc1C(=O)Nc1c(C)cnn1CC1CC1 | -11.28 |
| CC(C)(C)C(NC(=O)CCCS(C)(=O)=O)c1ccc(F)cc1F (configuration not stated) | 6.458 |
| CC1(C)CNC(=O)c2nc(CCN3CCC(C(N)=O)CC3)[nH]c2C1 | -47.56 |
| Cc1noc(C2CCC3(CCN(C(=O)c4ncccn4)CC3)O2)n1 (configuration not stated) | 110.9 |
| CN(C)C(C(=O)N1CCN(S(N)(=O)=O)CC1)c1ccccc1F (configuration not stated) | -29.81 |
| CO[C@H]1C[C@@H](O)C12CCN(C(=O)c1cccc(CCC(C)(C)O)c1)CC2 | -1.029 |
| CNC(=O)CN1CCC(NC(=O)Cn2cc(C)c3ccccc32)CC1 | -8.28 |
| CCc1ccc(O)c(C(=O)N2CCN(CC(=O)N(C)C)CC2)c1 | 4.973 |
| Cc1cnc(N2CCC3(CC2)CCN(c2cncnc2)C3=O)nc1 | -8.08 |
| CCC(CC)c1cc(C(=O)N2CCN(C(C)C(N)=O)CC2)on1 (configuration not stated) | -12.57 |
